In the library only some 3.8% were active in any assay of this set; here they are far more common.
M18AAP inhibitor: PfM18AAP inhibitors, malaria aminopeptidase, primary screen, biochemical, QFRET, recombinant enzyme; inhibition, % at 7.35 µM; AID 1822, 2009; H-Glu-NHMec fluorogenic cleavage; 290,000 compounds, 1.2% hits; M18 aspartyl aminopeptidase (Plasmodium falciparum 3D7);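 active means inhibition above the campaign mean inhibition over all tested compounds plus 3 SD, cut at about 28% in these data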;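 further: 0% = plate median of test compound wells and 100% = 2 mM ZnCl2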
PAFAH1B3 inh: PAFAH1B3 enzyme inhibitors, primary screen, biochemical, fluorescence polarization, human | Platelet-activating factor acetylhydrolase IB subunit alpha1 (Homo sapiens), Q15102 | recombinant PAFAH1B3, FP-rhodamine probe | inhibition, % at 3.39 µM | 340,000 compounds, 0.28% hits;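 active means inhibition above the screen-wide average of all tested compounds plus 3 SD, cut at about 25% in these data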;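 further: 0% = enzyme with DMSO only and 100% = wells lacking PAFAH1B3 protein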
Target sequence (Q15102 whole entry, looked up): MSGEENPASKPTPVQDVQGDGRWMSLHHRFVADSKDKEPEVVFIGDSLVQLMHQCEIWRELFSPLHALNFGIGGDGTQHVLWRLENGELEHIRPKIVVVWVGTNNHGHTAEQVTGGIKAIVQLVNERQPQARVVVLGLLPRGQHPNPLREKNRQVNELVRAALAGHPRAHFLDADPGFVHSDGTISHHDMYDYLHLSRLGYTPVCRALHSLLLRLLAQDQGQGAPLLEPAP
pPAFAH FP inh: pPAFAH enzyme inhibitors, primary screen, biochemical, fluorescence polarization, human; recombinant pPAFAH, FP-rhodamine probe fluorescence polarization; inhibition, % at 3.39 µM; 330,000 compounds, 1.5% hits; Platelet-activating factor acetylhydrolase (Homo sapiens), Q13093;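 active means inhibition above the mean inhibition across the screen plus 3 SD, cut at about 25% in these data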;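 further: inhibitors block binding of the rhodamine activity-based probe so polarization drops; 0% = enzyme with DMSO and 100% = wells lacking pPAFAH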
PAFAH2 FP inh: PAFAH2 enzyme inhibitors, primary screen, biochemical, fluorescence polarization, human. Platelet-activating factor acetylhydrolase 2, cytoplasmic (Homo sapiens), Q99487. recombinant PAFAH2, FP-rhodamine activity probe. inhibition, % at 3.39 µM. 340,000 compounds, 0.99% hits;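 active means inhibition above the mean over all tested compounds plus 3 SD, cut at about 30% in these data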;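 further: inhibitors block probe labeling of enzyme so polarization drops; 0% = enzyme with DMSO and 100% = wells lacking PAFAH2 protein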
PAFAH1B2 FP inh: PAFAH1B2 enzyme inhibitors, primary screen, biochemical, fluorescence polarization, human; 340,000 compounds, 1.2% hits; inhibition, % at 3.39 µM; Platelet-activating factor acetylhydrolase IB subunit alpha2 (Homo sapiens), P68402; AID 492953, 2010; recombinant PAFAH1B2, FP-rhodamine activity probe;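 active means inhibition above the mean of all tested compounds plus 3 SD, cut at about 24% in these data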;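 further: 0% = enzyme with DMSO and 100% = wells lacking PAFAH1B2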
Target sequence (P68402 whole entry, looked up): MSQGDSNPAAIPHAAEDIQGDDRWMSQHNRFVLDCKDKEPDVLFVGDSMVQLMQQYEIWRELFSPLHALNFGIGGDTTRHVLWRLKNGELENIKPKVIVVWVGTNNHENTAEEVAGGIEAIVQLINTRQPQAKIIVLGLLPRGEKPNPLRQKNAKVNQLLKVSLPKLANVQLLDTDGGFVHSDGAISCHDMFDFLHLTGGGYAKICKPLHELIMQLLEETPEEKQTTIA
DSG3 Ab inh: inhibitors of pemphigus antibody binding to DSG3, primary screen, biochemical, bead-based, flow cytometry, scFv-GFP; 310,000 compounds, 0.48% hits; DSG3-coupled beads, scFv-anti-DSG3-GFP binding; hits give low values; binding (percent of control), % at 10 µM;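 active means binding more than 3 SD below its plate's average and above zero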;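 further: hits lower antibody fragment binding to DSG3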
The depositor's hits bear a star.

How did CN(CC(=O)NCc1ccc(F)cc1)Cc1ccc(Br)cc1 do in these assays?
M18AAP inhibitor: 0; PAFAH1B3 inh: -1; pPAFAH FP inh: -1; PAFAH2 FP inh: -4; PAFAH1B2 FP inh: 25*; DSG3 Ab inh: 111

What do the screens show for `COc1ccc(Br)cc1C(=O)Nc1ccccc1N1CCCC1`?
PAFAH1B3 inh: -3; pPAFAH FP inh: 9; PAFAH2 FP inh: 3; PAFAH1B2 FP inh: 4; DSG3 Ab inh: 101

How did C[n+]1cccc2ccc3c(c21)OC(N)=C(C#N)C3c1ccccc1 (centres undefined) do in these assays?
M18AAP inhibitor: 10; pPAFAH FP inh: 7; DSG3 Ab inh: 96

Results for Cc1cc(C(=O)OCC(=O)NCc2cccs2)ccc1[N+](=O)[O-] ?
PAFAH1B3 inh: 5; pPAFAH FP inh: 31*; PAFAH2 FP inh: 19; PAFAH1B2 FP inh: 5; DSG3 Ab inh: 93

Results for CS(=O)CC(O)(c1ccc(F)cc1)C1CC1 (centres undefined) ?
DSG3 Ab inh: 108

Results for O=C1CS/C(=N\C(=O)N2c3ccccc3Sc3ccccc32)N1 ?
M18AAP inhibitor: 2; PAFAH1B3 inh: -1; pPAFAH FP inh: 26*; PAFAH2 FP inh: -5; PAFAH1B2 FP inh: 25*; DSG3 Ab inh: 103

Results for O=C1c2cccc3c(O)ccc(c23)C(=O)N1Cc1ccccc1 ?
M18AAP inhibitor: 12; PAFAH1B3 inh: 35*; pPAFAH FP inh: 31*; PAFAH2 FP inh: 50*; PAFAH1B2 FP inh: 26*; DSG3 Ab inh: 124

How did O=C(CSc1ncn[nH]1)Nc1ccc(S(=O)(=O)Nc2ncccn2)cc1 do in these assays?
M18AAP inhibitor: 30*; PAFAH1B3 inh: 0; pPAFAH FP inh: -4; PAFAH2 FP inh: -1; PAFAH1B2 FP inh: 7; DSG3 Ab inh: 97

How did O=C(CCCN1C(=O)/C(=C/c2cccs2)SC1=S)Nc1cccnc1 do in these assays?
M18AAP inhibitor: -1; PAFAH1B3 inh: 4; pPAFAH FP inh: 0; PAFAH2 FP inh: -1; PAFAH1B2 FP inh: 3; DSG3 Ab inh: 68*

What do the screens show for `Cc1ccc(CCNS(=O)(=O)c2cc3c(cc2C)NC(=O)CO3)cc1`?
M18AAP inhibitor: -2; PAFAH1B3 inh: -3; pPAFAH FP inh: 9; PAFAH2 FP inh: -7; PAFAH1B2 FP inh: 24*; DSG3 Ab inh: 112

How did CN(C)C(=S)NC(=O)C(c1ccccc1)c1ccccc1 do in these assays?
M18AAP inhibitor: 0; PAFAH1B3 inh: 7; pPAFAH FP inh: -1; PAFAH2 FP inh: -9; PAFAH1B2 FP inh: 8; DSG3 Ab inh: -12*

How did CCOc1cc(/C=N/NC(=O)c2cccnc2)ccc1OCC(=O)N(C)C do in these assays?
M18AAP inhibitor: -4; PAFAH1B3 inh: 3; pPAFAH FP inh: 4; PAFAH2 FP inh: -2; PAFAH1B2 FP inh: 1; DSG3 Ab inh: 78*

What do the screens show for `Cc1ccccc1NS(=O)(=O)c1ccc(OCC(=O)NCc2cccnc2)cc1`?
M18AAP inhibitor: 4; PAFAH1B3 inh: 5; pPAFAH FP inh: 33*; PAFAH2 FP inh: -1; PAFAH1B2 FP inh: 7; DSG3 Ab inh: 95

How did O=C(O)c1cccc(N/N=C/c2ccc(-c3ccccc3)cc2)c1 do in these assays?
M18AAP inhibitor: 1; PAFAH1B3 inh: -2; PAFAH2 FP inh: 3; PAFAH1B2 FP inh: -2; DSG3 Ab inh: 105

Results for Cn1cccc1/C=N/n1cnnc1 ?
M18AAP inhibitor: 3; PAFAH1B3 inh: 4; pPAFAH FP inh: 2; PAFAH2 FP inh: 7; PAFAH1B2 FP inh: 1; DSG3 Ab inh: 100

What do the screens show for `O=C(c1ccc(F)cc1)n1c(NCc2ccccc2)n[nH]c1=S`?
M18AAP inhibitor: 11; PAFAH1B3 inh: -3; pPAFAH FP inh: -4; PAFAH2 FP inh: 1; PAFAH1B2 FP inh: 1; DSG3 Ab inh: 101

How did CSCCC(NS(=O)(=O)c1ccc(C)cc1)C(=O)NCC(C)(C)N1CCOCC1 (centres undefined) do in these assays?
PAFAH1B3 inh: 3; pPAFAH FP inh: 3; PAFAH2 FP inh: 5; PAFAH1B2 FP inh: 8; DSG3 Ab inh: 98
